According to PubChem BioAssay (NCI):
About 79,000 compounds went through this panel and 15% of them were active in at least one assay; those are over-represented in the sample as a whole. Activity calls are given as the source filed them. Cut-off read from the data, not from the text of the source: active = growth inhibition above about 70%; inactive = the rest.

Tests used:
[1] = NCI Yeast Anticancer Drug Screen. Data for the rad50 strain (AID 155);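 note: 0% = growth of vehicle-only cultures of the same strain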; details: S. cerevisiae rad50 strain growth inhibition; at 50.0 µM; stronger effect = higher value
Outline: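 DNA repair mutant yeast, compound exposure, growth read-out; inhibition is taken relative to vehicle.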

[2] = NCI Yeast Anticancer Drug Screen. Data for the mec2-1 strain (AID 157); details: S. cerevisiae mec2-1 strain, at 50.0 µM, stronger effect = higher value
Outline: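 Using mec2-1 yeast: add compound, measure growth, express inhibition versus vehicle-treated cultures.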

[3] = NCI Yeast Anticancer Drug Screen. Data for the sgs1 mgt1 strain (AID 161);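 note: 0% = growth of cultures given vehicle only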; details: S. cerevisiae sgs1 mgt1 strain, at 50.0 µM, stronger effect = higher value
Outline: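 Growth of a repair-deficient yeast mutant was monitored after compound treatment and expressed as inhibition relative to vehicle-treated cultures.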

[4] = NCI Yeast Anticancer Drug Screen. Data for the cln2 rad14 strain (AID 165);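 note: 0% = growth equal to vehicle treated cultures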; details: S. cerevisiae cln2 rad14 strain, at 50.0 µM, stronger effect = higher value
Outline: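 Yeast strain cln2 rad14, bearing defects in cell cycle control and DNA repair, serves as the test system; values reflect growth inhibition compared with vehicle.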

[5] = NCI Yeast Anticancer Drug Screen. Data for the bub3 strain (AID 167); details: S. cerevisiae bub3 mutant strain, at 50.0 µM, stronger effect = higher value
Outline: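 In this screen, a yeast mutant lacking normal mitotic checkpoint function is challenged with compound. Relative growth versus vehicle gives the inhibition value.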

[6] = NCI Yeast Anticancer Drug Screen. Data for the mlh1 rad18 strain (AID 175); details: S. cerevisiae mlh1 rad18 strain growth inhibition; at 50.0 µM; stronger effect = higher value
Outline: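 Steps: expose repair-defective yeast to compound; measure growth; express inhibition against vehicle-treated controls.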

Measured: growth inhibition

CC1OC(OC2C(OC(=O)[C@@H]3CC(C)(C)C[C@H]4C5=CC[C@@H]6[C@@]7(C)C[C@H](O)[C@H](OC8OC(CO)C(O)C(O)C8O)[C@@](C)(CO)[C@@H]7[C@H](O)C[C@@]6(C)[C@]5(C)CC[C@@]34C)OCC(O)C2O)C(O)C(O)C1O (stereo partly specified)
inactive: [1] -22.4% | [2] -20.7% | [3] -18.1% | [4] -14.2% | [5] -1.8% | [6] -64.4%

COc1cc(OC)c(OC(=O)CCl)c(OC)c1
inactive: [1] -3.85% | [2] 1.3% | [3] 3.2% | [4] 1.7% | [5] 11.2% | [6] 17.4%

O=c1[nH]c2cc(Cl)ccc2nc1/C=C(\O)c1ccc([N+](=O)[O-])cc1
inactive: [1] 25.6% | [2] 21.8% | [3] 37.4% | [4] 7.85% | [5] 6.55% | [6] 54%

O=c1[nH]c2cc(Cl)ccc2nc1/C=C(\O)c1ccc2ccccc2c1
inactive: [1] 27.2% | [2] -5.2% | [3] -6.3% | [4] -3.85% | [5] -16.6% | [6] 25.4%

O=C1CC(C2(O)C(=O)Nc3ccc([N+](=O)[O-])cc32)c2ccccc21 (stereo unspecified)
inactive: [1] -22% | [2] -19.1% | [3] -9.65% | [4] -5.4% | [5] 11.2% | [6] -39.4%

COC1C2CCC1C(N=O)C2Br (stereo unspecified)
inactive: [1] -23.2% | [2] 3.75% | [3] -3.1% | [4] -44.9% | [5] 0.65% | [6] -14.7%

Cn1c(=O)c2[nH]c(Cl)nc2n(C)c1=O
inactive: [1] 9.6% | [2] -23.6% | [3] 6.7% | [4] -3.8% | [5] -16.6% | [6] -8.55%

C/C(=N\NS(=O)(=O)c1ccccc1)c1ccc(Cl)c(Cl)c1
inactive: [1] -19.3% | [2] -10% | [3] -18.9% | [4] 2.25% | [5] 10.5% | [6] -38.5%

O=C(Nc1cccc([N+](=O)[O-])c1)C1C(=O)N(c2cccc([N+](=O)[O-])c2)C(=O)/C1=N/O (stereo unspecified)
inactive: [1] -16.8% | [2] -7.4% | [3] -24.8% | [4] -50.4% | [5] 0.1% | [6] -3.5%

COC(=O)c1cc(C(=O)OC)c(CC(=O)C(=O)Nc2ccc(Cl)c(C(F)(F)F)c2)nc1CC(=O)C(=O)Nc1ccc(Cl)c(C(F)(F)F)c1
inactive: [1] -25.2% | [2] -30.2% | [3] -30.9% | [4] 10.5% | [5] 12.2% | [6] -17.9%

Cc1ccc(C)c(NC(=O)Oc2ccc(C(=O)OCc3ccccc3)cc2)c1
inactive: [1] 66.8% | [4] 40.5%
active: [2] 90.8% | [3] 74.9% | [5] 96.5% | [6] 89.5%

Cc1ccc(C2=C(c3ccccc3)C(O)(c3ccccc3)C(c3ccccc3)=C2c2ccc(C)cc2)cc1
inactive: [1] -1.6% | [2] -20.1% | [3] -31.5% | [4] 15.8% | [5] 14.1% | [6] -12.7%

CC(=O)OCc1cc(OC(C)=O)cnc1COC(C)=O
inactive: [1] -9.25% | [2] -24.6% | [3] -17.4% | [4] -19.2% | [5] -7.85% | [6] -36.2%

O=C(O)Cn1cnc2c(=O)[nH]c(Nc3ccccc3)nc21
inactive: [1] 24.4% | [2] 9.1% | [3] 34.9% | [4] 5.35% | [5] 15.5% | [6] -17.1%

Cc1ccc(/C=C/c2cc(/C=C/c3ccc(C)cc3)c([N+](=O)[O-])cc2[N+](=O)[O-])cc1
inactive: [1] 23.2% | [2] -15.2% | [3] -2.3% | [4] -61.8% | [5] -1.4% | [6] 1.2%

CCN=C(c1ccccc1)N(O)c1ccccc1
inactive: [1] -10.7% | [2] 9.2% | [3] -3.15% | [4] 6.35% | [5] 7.7% | [6] -14.1%

c1ccc2cc3c(cc2c1)oc1cc2ccccc2cc13
inactive: [1] -14.1% | [2] -9.05% | [3] -4.8% | [4] -6.1% | [5] -5.7% | [6] -10%

COc1ccc2c(c1)CCC(OS(=O)(=O)CC13CCC(CC1=O)C3(C)C)C2=O (stereo unspecified)
inactive: [1] -9.15% | [2] 5% | [3] -15.2% | [4] -10.7% | [5] -21.9% | [6] -0.45%

CCOC(=N)c1cn(C2OC(CO)C(O)C2O)c2nc[nH]c(=O)c12 (stereo unspecified)
inactive: [1] 3.35% | [2] -5.25% | [3] 11.2% | [4] 23.4% | [5] 16.2% | [6] 0.4%

Cc1ccccc1OCC1COCN(C(C)(C)C)CO1 (stereo unspecified)
inactive: [1] -13.5% | [2] -2.2% | [3] 4.95% | [4] 7.8% | [5] -20.9% | [6] 19.6%

Nc1cc2c3c(cccc3c1Br)C(=O)OC2=O
active: [1] 99.5% | [2] 99.8% | [3] 99.7% | [4] 99.3% | [5] 99.7% | [6] 99.5%

CCCCN(CCCC)CCNC(c1ccc(Cl)cc1)c1ccc(OC)cc1 (stereo unspecified)
inactive: [1] 14.5% | [2] 4.3% | [3] 4.45% | [4] -7.85% | [5] 8.35% | [6] 33.4%

CCOC(=O)NC(Nc1cccc(F)c1)(C(F)(F)F)C(F)(F)F
inactive: [1] 16.8% | [2] -9.05% | [3] -22.4% | [4] 20.9% | [5] -12.3% | [6] 4.9%

CCC[n+]1cccc(C#N)c1
inactive: [1] 6.15% | [2] 5.4% | [3] -7.35% | [4] -24.9% | [5] -4.2% | [6] 22.2%

O=[N+]([O-])C(CO)(CO)c1ccccc1
inactive: [1] 25.3% | [2] 2.4% | [3] 6% | [4] 18.8% | [5] 3.55% | [6] 15.7%

CCOC(=O)OC1C(OC)OC2COC(c3ccccc3)OC2C1OC(=O)OCC (stereo unspecified)
inactive: [1] -1.4% | [2] -13.3% | [3] -20% | [4] -15.7% | [5] -2.25% | [6] 11.4%

C/C=C/Sc1ccccc1C(=O)O
inactive: [1] -14.3% | [2] -19.4% | [3] -9.55% | [4] -18.9% | [5] -22.6% | [6] -34%

CCC(Sc1cc(Cl)c(C)cc1S(=O)(=O)Nc1nc(N)nc(N(C)C)n1)C(=O)O (stereo unspecified)
inactive: [1] -16.1% | [2] -10.1% | [3] 6.3% | [4] 25.2% | [5] -12.3% | [6] 2%

CCC(=O)Oc1ccc[nH]c1=O
inactive: [1] 1.8% | [2] 21.2% | [3] 4.95% | [4] 24.6% | [5] 9.95% | [6] 14.2%

CN(C)c1ccc(/C=C(\C#N)c2cccc(F)c2)cc1
inactive: [1] -4.85% | [2] 0.3% | [3] 1.5% | [4] -14.2% | [5] 3.4% | [6] -20.2%

CCCCC1SC2=NCCN2C1(O)c1ccc(Cl)cc1 (stereo unspecified)
inactive: [1] 14.6% | [2] 3.55% | [3] 28.9% | [4] 18% | [5] 31.3% | [6] 26.5%

Cc1nc2sc(CCl)nn2c(=O)c1Cl
inactive: [1] 16.1% | [2] 34% | [3] 14.6% | [4] 17.9% | [5] 21.2% | [6] 10.8%

Cc1cc2c(cc1[N+](=O)[O-])OCCO2
inactive: [1] 11.3% | [2] 3.9% | [3] 4.55% | [4] -15.5% | [5] -3.25% | [6] 8.55%

Cc1cccc(NC(=S)Nc2ccc(-c3ccc(NC(=S)Nc4cccc(C)c4)cc3)cc2)c1
inactive: [1] -0.2% | [2] 22.6% | [3] 29.9% | [4] 0.15% | [5] 16.2% | [6] 34.7%

Cc1c(C#N)c(N)[nH]c(=S)c1C#N
inactive: [1] 5.5% | [2] 20.2% | [3] 4.95% | [4] 1.25% | [5] 0.45% | [6] 11.3%

N#CC12CC3(CCC1CCC1(C2)OCCO1)OCCO3 (stereo unspecified)
inactive: [1] -13.8% | [2] 2.65% | [3] -3.9% | [4] -6.65% | [5] 4.3% | [6] -1%

CCOC(=O)/C=C(/O)CC(=O)OCC.[Cu+2]
inactive: [1] -11.8% | [2] -1.8% | [3] -5.7% | [4] -21% | [5] -17.1% | [6] -0.45%

Cc1nc(C(=O)O)c(C(=O)O)[nH]1
inactive: [1] -4.4% | [2] -15.1% | [3] -10.9% | [4] -1.7% | [5] -7.75% | [6] 1.2%

NS(=O)(=O)c1ccc(N=Nc2nc3[nH]c(=O)[nH]c(=O)c3[nH]2)cc1
inactive: [1] 22.3% | [2] -9.2% | [3] 3.05% | [4] -4.85% | [5] -7.2% | [6] 18.6%

C=CCSc1nc2ccc(N=Cc3ccc([N+](=O)[O-])cc3)cc2s1
inactive: [1] 2.05% | [2] -12.5% | [3] -8.7% | [4] -14.6% | [5] 5.95% | [6] -21.2%

O=C(Nc1ccccc1)c1cc([N+](=O)[O-])cc([N+](=O)[O-])c1
inactive: [1] 9.25% | [2] 16.4% | [3] 15.3% | [4] -24.6% | [5] 9.55% | [6] 0.05%
